From PubChem
FEN1 inhibitor – human FEN1 inhibition; Recombinant FEN1 flap cleavage, fluorescence, 15 min; Potency, µM (series often up to 114 µM), for the others: at the highest dose activity change, negative = inhibition, hits mostly inhibitors; 0.35% of 390,000 active; also: potency is read from the fitted curve at half-maximal effect; % is scaled to controls: 0 for no effect and ±100 for the full control effect; nearly all actives have a fitted effect of over 65% in size
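Reaction started by adding substrate (50 nM final) to 10 nM enzyme after 15 min room-temperature compound preincubation. Reads at 0 and 15 min, with data normalized and fitted to a four-parameter Hill equation.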
Tb PGK inh – blocks T. brucei phosphoglycerate kinase; 0.043% of 380,000 active; PGK/GAPDH coupled, Kinase-Glo luminescence, 60 min; P07378; Potency, µM (doses to about 57.5 µM), for the others: at the top dose activity change, negative = inhibition, hits mostly inhibitors; AID 602233; also: potency is read from the fitted curve at half-maximal effect; % is scaled to controls: 0 for no effect and ±100 for the full control effect; nearly all actives have a fitted effect of over 60% in size
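Recombinant glycosomal PGK reaction used 1,3-bisphosphoglycerate generated in-well by GAPDH (100nM final) in 100mM TEA pH 7.6, 5mM MgCl2, 0.01% Tween-20. After 60 minutes at room temperature, ATP was read by Kinase-Glo Plus luminescence end-point.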
Pol iota inh – DNA polymerase iota (human) inhibition; Q9UNA4; Pol iota fluorescent replication assay, 10 min; Potency, µM (top dose mostly 115 µM), inactives show top-dose activity, negative = inhibition, most hits filed as inhibitors; 1% of 390,000 active; AID 588590; also: potency is read from the fitted curve at half-maximal effect
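Fluorescent replication assay read twice, at 0 min and 10 min after adding 50 nM (final) substrate. Enzyme (10 nM) and compounds were first incubated 15 min at room temperature; enzyme-free buffer wells were negative controls.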
POLB inh – inhibitors of human DNA polymerase beta; P06746; Pol beta primer extension/strand displacement, fluorescence kinetic; Potency, µM (series often up to 114 µM), for inactives: at the top dose activity change, negative = inhibition, actives largely listed as inhibitors; 1.3% of 340,000 active; AID 485314; also: potency is read from the fitted curve at half-maximal effect; % is scaled to controls: 0 for no effect and ±100 for the full control effect
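Kinetic readout of DNA synthesis with strand displacement by Pol beta. Compound and 10 nM enzyme sit 15 min at room temperature; 50 nM substrate starts the reaction, read immediately and at 10 min.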
Pol kappa inh-1 – DNA polymerase kappa (human) inhibition. Q9UBT6. purified Pol kappa, fluorescent DNA synthesis assay, 10 min. Potency, µM (series often up to 107 µM), without a hit: at the highest dose activity, negative = inhibition, hits mostly inhibitors. AID 588579. 0.53% of 400,000 active; also: potency is read from the fitted curve at half-maximal effect; % is scaled to controls: 0 for no effect and ±100 for the full control effect
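Pol kappa 10 nM + cpd, 15 min RT; start w/ substrate 50 nM final; fluorescence kinetic read, 0 and 10 min. Neg ctrl: buffer, no enzyme.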
Pol eta inh-1 – blocks human DNA polymerase eta activity; recombinant Pol eta, fluorescent DNA replication assay; Potency, µM (doses to about 114 µM), without a hit: at the top dose activity change, negative = inhibition, actives largely listed as inhibitors; 1.2% of 390,000 active; also: potency is read from the fitted curve at half-maximal effect; % is scaled to controls: 0 for no effect and ±100 for the full control effect
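Pol eta (10 nM) was preincubated with compounds for 15 min at room temperature, after which fluorescent replication substrate (50 nM final) was added to start the reaction. Fluorescence was read kinetically at 0 and 10 min.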
GALK confirm – galactokinase (human) inhibition, confirmation; shares compounds with Pol eta inh-1; purified GALK, Kinase-Glo ATP depletion luminescence; Potency, µM (titrated, usually from 115 µM), without a hit: at the top dose activity, negative = inhibition, hits mostly inhibitors; 70% of 150 active; AID 2015
Target sequence (P51570 whole entry, looked up): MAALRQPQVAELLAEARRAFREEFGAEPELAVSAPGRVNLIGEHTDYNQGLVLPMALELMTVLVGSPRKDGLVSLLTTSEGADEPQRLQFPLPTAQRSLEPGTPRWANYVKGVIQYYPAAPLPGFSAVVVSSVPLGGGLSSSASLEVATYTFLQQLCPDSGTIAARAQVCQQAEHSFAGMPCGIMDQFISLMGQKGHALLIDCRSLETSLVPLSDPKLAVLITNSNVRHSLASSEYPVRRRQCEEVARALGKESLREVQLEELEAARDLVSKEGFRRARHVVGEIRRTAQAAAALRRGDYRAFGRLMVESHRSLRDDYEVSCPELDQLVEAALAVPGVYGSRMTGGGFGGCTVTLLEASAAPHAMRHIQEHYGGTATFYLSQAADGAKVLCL
Redox cycling – generates H2O2 by redox cycling, flagging GALK artifacts; Phenol red-HRP H2O2 redox cycling, absorbance 600 nm; 40% of 150 active; shares compounds with Pol eta inh-1; Potency, µM (series often up to 115 µM), without a hit: at the highest dose activity change, negative = H2O2 signal, hits mostly inhibitors
HEK293 viability – HEK-293 cytotoxicity, GALK inhibitor secondary. HEK-293 viability, ATP luminescence (CellTiter-Glo), 24/48 h. 10% of 170 active. shares compounds with Pol eta inh-1. Potency, µM (titrated, usually from 46.1 µM), for inactives: at the highest dose activity change, negative = cytotoxicity, most hits filed as inhibitors. AID 2547; also: potency is read from the fitted curve at half-maximal effect; % is scaled to controls: 0 for no effect and ±100 for the full control effect
Pol kappa inh-2 – confirmation of human DNA polymerase kappa inhibitors. AID 720501. purified Pol-kappa, fluorescent strand-displacement substrate. Potency, µM, actives largely listed as inhibitors. shares compounds with Pol eta inh-1. 76% of 920 active; also: potency is read from the fitted curve at half-maximal effect
Pol eta inh-2 – Pol eta (human) inhibition, cherry-pick confirmation; 64% of 2,600 active; Potency, µM, most hits filed as inhibitors; Pol eta primer extension, TAMRA/BHQ fluorescence, 10 min; AID 720502; shares compounds with Pol eta inh-1; also: potency is read from the fitted curve at half-maximal effect
Starred values were filed as active, the others as inactive; i = inactive; ? = inconclusive; nt = no result shown; [ ] = another dose, or the depositor's remark. A selection: hits, their analogues and other compounds. The true share with any hit is near 2.4%. Calls follow the shape of the dose curve; as a rule, active = well fitted curve in the direction sought with a large enough effect; inconclusive = small, poorly fitted or top-dose-only effect, or another doubt; inactive = no such curve, though single readings can be large; an effect the other way counts as inactive or inconclusive.

SMILES	FEN1 inhibitor	Tb PGK inh	Pol iota inh	POLB inh	Pol kappa inh-1	Pol eta inh-1	Pol eta inh-2	others
O=C(NC1CCCCCC1)C1CCN(C(=O)N2CCOc3ccccc32)CC1	18%	6%	161%	2%	0%	-12%	nt
O=C(O)c1cc(-c2ccc(-c3c(-c4ccc5c(c4)OCO5)noc3-c3ccsc3)cc2)nc2ccccc12	-23%	-4%	?	-15%	-30%	79µM*	nt	Pol kappa inh-2=?
C=CCN1C(=O)/C(=C/C=C2/N(CC)c3ccc(S(=O)(=O)N(C)C)cc3N2CC)SC1=S	?	-16%	?	4.5µM*	-18%	45µM*	38*
CCOc1ccc(Nc2nc(Cc3nnc(SCC(=O)O)o3)cs2)cc1	-5%	-6%[11.5 µM]	?	79µM*	?	50µM*	?
O=C(C[N+]12CCCc3cccc(c31)CCC2)c1ccccc1	?	nt	15%	nt	-9%	nt	nt
Cc1ccc(N2NC(=O)/C(=C/c3ccc(-c4ccc(Cl)c(C(=O)O)c4)o3)C2=O)cc1C	-1%	-8%	?	-2%	-44%	?	nt	Pol kappa inh-2=?
COc1ccc(-c2nn(CCC(=O)O)cc2/C=C2\SC(N)=NC2=O)cc1OC	0%	-1%	-21%	-1%	?	10µM*	43*
CCn1cc(C(=O)O)c(=O)c2cc(F)c(N3CCN(C(=S)Nc4ccccc4OC)CC3)cc21	-28%	-8%	-9%	0%	5%	10%	nt
Cn1nnnc1SCC1=C(C(=O)O)N2C(=O)C(NC(=O)Cn3nc(C(F)F)cc3C3CC3)C2SC1 (stereo unspecified)	0%	-27%	35µM*	18µM*	?	20µM*	?
O=C(C1Cc2ccccc2CN1C(=O)c1ccccc1)N1CCN(c2ccccc2)CC1 (stereo unspecified)	1%	-16%	?	32µM*	?	79µM*	76*	Pol kappa inh-2=?
CC1=CC2(O)OCCN(CCO)C2=CC1=O (stereo unspecified)	-8%	nt	?	25µM*	?	?	?
COc1cc(CNC(=O)c2ccc3c(c2)c(C)c(C)n3Cc2cccc(C)c2)cc(OC)c1OC	4%	0%	11%	-2%	-20%	-19%	nt
O=Cc1ccc(-c2cccc(C(=O)O)c2)o1	5%	-12%	?	?	?	10µM*	48*
CCOCCc1nn2c(=O)cc(COC(=O)c3ccco3)nc2s1	19%	0%	-4%	9%	-18%	-3%	nt
CN(C)c1ncc2nc(-c3ccc(Cl)cc3)c(=O)n(C)c2n1	nt	nt	nt	nt	-1%[60.1 µM]	nt	nt
COc1ccc(/C=C/C(=O)O)cc1S(=O)(=O)N1CCc2ccccc2C1	0%	0%	?	?	-11%	?	?
O=C(CSc1nc(-c2ccccc2)nc2ccc(F)cc12)Nc1cccc(C(=O)O)c1	?	-13%	?	?	-25%	79µM*	nt	Pol kappa inh-2=?
CCCOc1ccc(Cc2nn3c(=O)/c(=C/c4ccco4)sc3nc2=O)cc1	?	-27%	6.3µM*	25µM*	8.9µM*	25µM*	?
O=C(c1ccc2nc(-c3ccco3)c(-c3ccco3)nc2c1)N1CCN(c2ncccn2)CC1	-15%	-5%	?	40µM*	?	?	?
CCOC(=O)N1CCC(NC(=O)c2cn(-c3ccc(OC)cc3)c(=O)c3ccccc23)CC1	-6%	4%	7%	-1%	-5%	0%	nt
Cc1ccc(C2C=C(c3ccccc3)Nc3nc(NS(=O)(=O)c4ccc(C)cc4)nn32)cc1 (stereo unspecified)	12%	3%	6%	2%	-7%[60.1 µM]	?	nt	Pol kappa inh-2=?
O=C(O)Cc1ccc(NC(=O)c2ccc(NC(=O)c3ccco3)cc2)cc1	6%	-18%	45µM*	?	?	25µM*	43*
Cc1ccc(C(=O)OC(C)C(=O)NC2CCCCC2C)s1 (stereo unspecified)	-2%	16%	11%	nt	3%	-2%	nt
Cc1cccc(C)c1OCc1cc(=O)n2c(-c3ccccc3)csc2n1	16%	1%	18%	-13%	-5%	-3%	nt
O=C(O)CCN1CCc2ccccc21	-10%	-5%	?	?	?	18µM*	?
SMILES	FEN1 inhibitor	Tb PGK inh	Pol iota inh	POLB inh	Pol kappa inh-1	Pol eta inh-1	Pol eta inh-2	others
COc1cc(/C=C2/C(=O)NN(c3cccc(C)c3)C2=O)cc([N+](=O)[O-])c1O	-7%	-15%	?	?	?	22µM*	?
CCOc1ccc(C(=O)Nc2cc(-c3cn4cccnc4n3)ccc2C)cc1OCC	-2%	-2%	8%	?	-2%[60.1 µM]	-12%	nt
O=C1[C@H](Cc2ccccc2)NC/C=C\C[C@H](c2ccc(Cl)cc2)N1Cc1ccc(Cl)cc1	?	nt	7%	nt	-22%	nt	nt
Cc1cc(NC(=O)COC(=O)c2ccccc2OCCOc2ccccc2)ccc1Br	4%	nt	?	nt	4%	nt	nt
CCc1ccccc1N(C)S(=O)(=O)c1ccc2c(c1)C(C)(C)C(=O)N2C	3%	-5%	7%	6%	0%	-14%	nt
Cc1ccsc1/C=N/NC(=O)c1cccs1	-3%	-5%	103%	9%[57.1 µM]	-4%	-11%	nt
